# According to PubChem BioAssay (NCI):
# Where “and” joins values, the source holds several entries; their conditions need not be identical. Equal entries are not always repeated. This is part of a sample that, as a whole, favours compounds with a hit. Of some 83,000 tested, about 20% had one in any assay.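 In brief: 96-well plates, 48 h treatment, single concentration, percent growth endpoint.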 Calls of active or inactive are those of the source. The calls were made as follows: active = growth percent below 10; inactive = the rest.
# How the values were obtained:
# Assay in all cases: NCI-60 one-dose screen, 48 h (100 = growth as untreated, 0 = no growth, -100 = all killed)
# Details in all cases: 10 µM
# [1] = tested on: T-47D breast
# [2] = tested on: BT-549 breast
# [3] = tested on: MDA-MB-435 melanoma
# [4] = tested on: SW-620 colon
# [5] = tested on: MCF7 breast
# [6] = tested on: HCT-116 colon
# [7] = tested on: HCC-2998 colon
# [8] = tested on: KM12 colon
# [9] = tested on: MDA-MB-468 breast
SMILES,growth [1],growth [2],growth [3],growth [4],growth [5],growth [6],growth [7],growth [8],growth [9]
Cc1ccc(F)cc1N/C=c1\s/c(=C(\C#N)C(=O)Nc2ccccc2)n(-c2ccccc2)c1=O,76.7% (inactive),99.7% (inactive),98.5% (inactive),105% (inactive),38.8% (inactive),42% (inactive),92.1% (inactive),84.8% (inactive),53% (inactive)
CCN(CC)CCOc1ccc(C(=C(C)c2ccccc2)c2ccc(OCCN(CC)CC)cc2)cc1,-85.3% (active),50.4% (inactive),-83% (active),-4.84% (active),-61.8% (active),6.73% (active),-5.25% (active),0.838% (active),-18.5% (active)
COc1ccc(/C(CSc2nnc(-c3c[nH]c4ccccc34)n2-c2ccccc2)=N/O)cc1,10.4% (inactive),16.5% (inactive),-5.25% (active),39.4% (inactive),14.5% (inactive),28.1% (inactive),42.4% (inactive),21.2% (inactive),0.589% (active)
CNC(=O)c1cccc(N2CCc3c2ccc(NC(=O)Nc2ccc(N4CCN(C)CC4)c(C(F)(F)F)c2)c3F)c1,94.5% (inactive),11.6% (inactive),-96.1% (active),-71.7% (active),-79.8% (active),-95.3% (active),-94.1% (active),-88.1% (active),90.4% (inactive)
COc1ccccc1C(=O)NNC(=O)CSc1nc2c(c(=O)[nH]1)CCCC2,81.2% (inactive),101% (inactive),109% (inactive),112% (inactive),95.8% (inactive),102% (inactive),108% (inactive),94.5% (inactive),120% (inactive)
CC(=O)NCC1=C(C)C=C2C(=O)[C@](C)(O)C3(CC3)C(C)=C21,-11.8% (active),-46.5% (active),-80% (active),70.1% (inactive),3.29% (active),-45.1% (active),-79.4% (active),-5.71% (active),-79.7% (active)
CC(C)Sc1nc(NC2CC2)c(C#N)c(-c2ccccc2)n1,92.7% (inactive),91.2% (inactive),98.6% (inactive),100% (inactive),88.1% (inactive),46.7% (inactive),97% (inactive),94.7% (inactive),80.4% (inactive) and 99.9% (inactive)
CN1CCc2c(sc3ncnc(N/N=C/c4cn(-c5ccccc5)nc4-c4ccc(Cl)cc4)c23)C1,35.9% (inactive),41.1% (inactive),41.9% (inactive),10.8% (inactive),-31.6% (active),2.65% (active),5.24% (active),21.6% (inactive),-55.4% (active)
COc1ccc2[nH]c(O)c(N=NC(=O)COc3ccc(NC(=O)Nc4ccc(Cl)c(Cl)c4)cc3)c2c1,-72.1% (active),-20.6% (active),-88.8% (active),3.28% (active),-26% (active),-42% (active),-67.4% (active),-31% (active),-57.8% (active)
CN1CCN(c2ccc(C(=O)/C=C/c3cc(C(F)(F)F)ccc3Cl)cc2)CC1,-37.4% (active),-72.6% (active),-56.5% (active),-70.7% (active),-85.3% (active),-61.7% (active),-98.1% (active),-36.5% (active),-97.6% (active)
COc1ccc(CN2[C@@H](C(=O)NCc3ccc(C(=O)NO)cc3)Cc3c([nH]c4ccccc34)[C@@H]2C2CC2)cc1,3.04% (active),43.3% (inactive),-42.1% (active),-21.5% (active),14.1% (inactive),12.9% (inactive),25.1% (inactive),20.3% (inactive),-3.5% (active)
CCOC(=O)C1=C(N)N(c2ccccc2)C2=C(C(=O)CC(C)(C)C2)C1c1ccc(Cl)cc1 (configuration not stated),29.5% (inactive),43.2% (inactive),22% (inactive),27.9% (inactive),17.4% (inactive),18.7% (inactive),42.9% (inactive),17.9% (inactive),33.2% (inactive)
CCCCCCCCCCCCCCCCCCCC(=O)NCCc1c[nH]c2ccc(O)cc12,103% (inactive),32.3% (inactive),112% (inactive),112% (inactive),84.9% (inactive),83.3% (inactive),114% (inactive),88.5% (inactive),128% (inactive)
CN1C(=O)N(C)C2SC(N/N=C/c3ccccc3F)=NC21 (configuration not stated),64.3% (inactive),45.4% (inactive),-16.6% (active),47.4% (inactive),32% (inactive),37.5% (inactive),88.5% (inactive),45.2% (inactive),0.576% (active)
COc1ccc(CN2[C@@H](C(=O)NCc3ccc(C(=O)NO)cc3)Cc3c([nH]c4ccccc34)[C@@H]2C)cc1,13.9% (inactive),43.6% (inactive),-36.4% (active),-31.3% (active),15.8% (inactive),9.97% (active),14.6% (inactive),20.4% (inactive),7.58% (active)
C/C(=N\N=C\c1ccc(Cl)c([N+](=O)[O-])c1)c1ccc2c(c1)Nc1ccccc1S2,41.3% (inactive),58.4% (inactive),49.9% (inactive),6.06% (active),6.3% (active),19.4% (inactive),8.71% (active),29.4% (inactive),-29.3% (active)
Cn1cc(-c2cc(N)n3nc(-c4c[nH]c5ccc(Br)cc45)cc3n2)c2cc(Br)cnc21,-74.7% (active),-75.4% (active),-46.3% (active),-71.2% (active),-79.5% (active),-69.6% (active),-98.1% (active),-73.1% (active),-98.3% (active)
CC(=O)c1ccc(Nc2nc(SC(C)C)nc(-c3ccccc3)c2C#N)cc1,58.7% (inactive),90.7% (inactive),47.4% (inactive),34.9% (inactive),26.4% (inactive),8.81% (active),70.2% (inactive),82.2% (inactive),131% (inactive) and -1.07% (active)
CC(=O)c1ccc(NC(=O)NCn2c(=O)[nH]c3ccccc3c2=O)cc1,83% (inactive),159% (inactive),99.6% (inactive),101% (inactive),83% (inactive),110% (inactive),112% (inactive),103% (inactive),92% (inactive)
COc1ccc2[nH]cc(/C=N/Nc3cccc(Cl)n3)c2c1,31.5% (inactive),12.1% (inactive),44.7% (inactive),79.7% (inactive),31.9% (inactive),37.3% (inactive),39.7% (inactive),21.3% (inactive),-13.2% (active)
O=S(=O)(Nc1ncccn1)c1ccc(-n2c(-c3ccccc3)nc(-c3ccccc3)c2-c2ccccc2)cc1,52.2% (inactive),69% (inactive),101% (inactive),91.9% (inactive),71.1% (inactive),86.4% (inactive),89.3% (inactive),88.4% (inactive),85.7% (inactive)
O=C(CNc1nc(-c2ccccc2)cs1)Nc1ccc([N+](=O)[O-])cc1,2.53% (active),12.3% (inactive),40.6% (inactive),7.63% (active),1.69% (active),11.7% (inactive),-97.8% (active),36.7% (inactive),-88.2% (active)
O=C(c1ccc(O)cc1)C1[C@H](c2ccccc2Br)[C@@H](c2ccccc2)NC12C(=O)Nc1ccc(Br)cc12 (some centres not stated),61.7% (inactive),55.6% (inactive),33.8% (inactive),50.9% (inactive),7.04% (active),61.6% (inactive),-13.8% (active),18.4% (inactive),-25.6% (active)
CC(C)NC(=O)c1cc(-c2ccc(NC(=O)Nc3ccc(N4CCN(C)CC4)c(C(F)(F)F)c3)cc2)nc2cccnc12,-16.6% (active),-95.5% (active),-96.5% (active),-64.6% (active),-75.6% (active),-90.6% (active),-97.9% (active),-83.6% (active),-90.9% (active)
c1ccc(C(=C(c2ccc(OCCN3CCCCC3)cc2)c2ccc(OCCN3CCCCC3)cc2)C2CCCC2)cc1,-1.48% (active),-54.7% (active),-98.5% (active),-62.6% (active),-71.1% (active),-62.8% (active),-99.5% (active),-80.5% (active),-87.8% (active)
Cc1ccc(NC(=O)NCn2c(=O)[nH]c3ccccc3c2=O)cc1,79.6% (inactive),115% (inactive),86.3% (inactive),78.5% (inactive),72% (inactive),60.1% (inactive),102% (inactive),98.9% (inactive),84.1% (inactive)
Cc1ccc(C(=O)NCCCNc2nc(Nc3ccc(N4CCN(C)CC4)cc3)nc3ccsc23)cc1,4.51% (active),65.4% (inactive),43.9% (inactive),31.6% (inactive),16.6% (inactive),9.28% (active),43.7% (inactive),37.2% (inactive),45.4% (inactive)
CN1CCN(c2ccc(C(=O)/C=C/c3ccc(C#N)cc3)cc2)CC1,87.4% (inactive),91.1% (inactive),28.1% (inactive),35.5% (inactive),6.57% (active),18% (inactive),47% (inactive),46.8% (inactive),26.5% (inactive)
